Test results taken from PubChem BioAssay.
Activity calls are given as the source filed them.

What was measured:
[1] = molecular target: Albumin (Bos taurus) (UniProt P02769); experiment: bovine serum albumin binders on microarray, profiling panel, artefact control for SMM control protein annotation, biochemical, small-molecule microarray, Alexa647 label, 635/667 nm fluorescence (AID 1118); conditions: BSA-A647 binding, fluorescence 635 nm, higher = more signal;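 note: score merges 667 nm emission intensity and signal-to-noise per printed compound spot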
[2] = small-molecule microarray binders of probe aXIP, primary screen, biochemical, NeuroSMM set, 635/667 nm fluorescence (AID 1119); conditions: higher = more signal, called active from +8 up or from −8 down;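 note: probe is the protein aXip251-270 applied at 1 µg/mL to compound-printed slides; binding of probe to printed compounds measured as 667 nm fluorescence plus signal to noise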
[3] = small-molecule binders of probe aNOTCH3, primary screen, biochemical, small-molecule microarray, 635/667 nm fluorescence (AID 1120); conditions: higher = more signal;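 note: probe is a biotin-tagged antibody raised against NOTCH3 rather than NOTCH3 protein; score merges spot fluorescence near 667 nm with spot signal to noise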
[4] = small-molecule binders of probe aNOTCH2, primary screen, biochemical, small-molecule microarray, 635/667 nm fluorescence (AID 1121); conditions: higher = more signal;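 note: score merges feature fluorescence read at 667 nm with its signal to noise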
[5] = molecular target: Carbonic anhydrase 2 (Homo sapiens) (UniProt P00918); experiment: CAII small-molecule binders, profiling panel, biochemical, small-molecule microarray, Alexa647-labelled CAII (AID 1122); conditions: CAII-A647 binding fluorescence, higher = more signal
[6] = COS7 lysate on small-molecule microarray, probe aHis, 635 nm (AID 1123); conditions: COS7 cell lysate, fluorescence, higher = more signal;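 note: z-score combines 667nm fluorescence intensity with signal-to-noise per printed compound spot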
[7] = compound binding in COS7 lysate, probe aLAP1, primary screen, cell lysate, small-molecule microarray (AID 1124); conditions: probe aLAP1, fluorescence, higher = more signal;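 note: lysate comes from COS7 cells expressing LAP1 and is applied at 0.3 µg/mL; score merges spot fluorescence near 667 nm with signal-to-noise over triplicate slides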
[8] = system: Sam68 (KHDRBS1); experiment: Sam68 small-molecule binders, primary screen, biochemical, small-molecule microarray, 635 nm fluorescence (AID 1125); conditions: small-molecule microarray binding, higher = more signal;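 note: score merges 667 nm channel intensity with signal to noise over triplicate slides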
[9] = system: Chordin-like protein 2 (CHRDL2); experiment: CHRDL2 small-molecule binders, primary screen, biochemical, small-molecule microarray, 635 nm fluorescence (AID 1126); conditions: small-molecule microarray binding, fluorescence 635 nm; higher = more signal;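 note: printed compound slides probed with Chrdl2 protein at 4 µg/mL for 1 h at 4 C; score merges 667 nm emission intensity with signal to noise over three replicate slides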
[10] = molecular target: Concanavalin-A (Canavalia ensiformis) (UniProt P02866); experiment: ConA small-molecule binders, primary screen, artefact control for SMM control protein annotation, biochemical, small-molecule microarray, Alexa647 label, 635 nm (AID 1127); conditions: ConA-A647 binding fluorescence, higher = more signal;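 note: z combines 667 nm emission intensity with signal-to-noise across three replicate slides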
[11] = anti-His antibody binders, primary screen, artefact control for SMM control protein annotation, biochemical, small-molecule microarray, 635 nm fluorescence (AID 1128); conditions: anti-His Alexa647 antibody binding, higher = more signal;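 note: score merges feature fluorescence with signal-to-noise for each printed compound spot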
[12] = system: Human papillomavirus type 1a E7 protein (residues 1-88); experiment: HPV1a E7 small-molecule binders, primary screen, biochemical, small-molecule microarray, residues 1-88, 635 nm (AID 1129); conditions: small-molecule microarray binding, fluorescence 635 nm; higher = more signal
[13] = molecular target: Focal adhesion kinase 1 (Homo sapiens) (UniProt Q05397); experiment: small-molecule microarray binders of FAK, primary screen, biochemical, 635/667 nm fluorescence, BSA, DTT (AID 1130); conditions: PTK2 binding, 635 nm fluorescence, higher = more signal;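 note: composite of spot emission at 667 nm and signal to noise over triplicate slides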
[14] = system: Fibrinogen (Alexa647-labelled); experiment: fibrinogen binders on compound microarrays, profiling panel, artefact control for SMM control-protein annotation, biochemical, small-molecule microarray, 635/667 nm fluorescence (AID 1131); conditions: fibrinogen-A647 binding fluorescence, higher = more signal;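 note: z-score merges 667 nm fluorescence with per-spot signal-to-noise over triplicate slides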
[15] = molecular target: Follistatin (Homo sapiens) (UniProt P19883); experiment: follistatin binders on small-molecule microarrays, primary screen, biochemical, small-molecule microarray, 635/667 nm fluorescence (AID 1132); conditions: FST binding, 635 nm fluorescence, higher = more signal
[16] = molecular target: Fibroblast growth factor 2 (Homo sapiens) (UniProt P09038); experiment: FGF2 binders on small-molecule microarrays, primary screen, biochemical, small-molecule microarray, 635/667 nm fluorescence (AID 1133); conditions: small-molecule microarray binding, FGF2, fluorescence 635/667; higher = more signal
[17] = mitochondrial membrane potential change in A549 cells, profiling panel, cell-based, JC-1 fluorescence, basal, 24 h, 100 nL (AID 1138); conditions: higher = more signal;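 note: A549 lung adenocarcinoma cells under basal conditions with no added stimulus; test concentration not given here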
[18] = system: Lefty1; experiment: Lefty1 binders on small-molecule microarrays, primary screen, biochemical, small-molecule microarray, 635/667 nm fluorescence (AID 1139); conditions: small-molecule microarray binding, fluorescence 635/667; higher = more signal
[19] = system: wheat germ agglutinin (Triticum aestivum), Alexa647-labelled; experiment: wheat germ agglutinin binders on compound microarrays, profiling panel, artefact control for SMM control-protein annotation, biochemical, small-molecule microarray, 635/667 nm fluorescence (AID 1140); conditions: WGA-A647 binding, 635 nm fluorescence, higher = more signal;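 note: score merges 667 nm feature emission with signal to noise over triplicate slides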
[20] = molecular target: Luciferin 4-monooxygenase (Photinus pyralis) (UniProt P08659); experiment: firefly luciferase enzyme inhibitors, primary screen, biochemical, luminescence, purified enzyme, 2006 set (AID 1141); conditions: SteadyGlo luminescence, 30 min, higher = more signal, called active from +8 up or from −8 down;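 note: cell-free assay with purified firefly luciferase at 100 ng per well in PBS; test concentration not given here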
Sequence of Luciferin 4-monooxygenase (Photinus pyralis) (P08659 whole entry, looked up): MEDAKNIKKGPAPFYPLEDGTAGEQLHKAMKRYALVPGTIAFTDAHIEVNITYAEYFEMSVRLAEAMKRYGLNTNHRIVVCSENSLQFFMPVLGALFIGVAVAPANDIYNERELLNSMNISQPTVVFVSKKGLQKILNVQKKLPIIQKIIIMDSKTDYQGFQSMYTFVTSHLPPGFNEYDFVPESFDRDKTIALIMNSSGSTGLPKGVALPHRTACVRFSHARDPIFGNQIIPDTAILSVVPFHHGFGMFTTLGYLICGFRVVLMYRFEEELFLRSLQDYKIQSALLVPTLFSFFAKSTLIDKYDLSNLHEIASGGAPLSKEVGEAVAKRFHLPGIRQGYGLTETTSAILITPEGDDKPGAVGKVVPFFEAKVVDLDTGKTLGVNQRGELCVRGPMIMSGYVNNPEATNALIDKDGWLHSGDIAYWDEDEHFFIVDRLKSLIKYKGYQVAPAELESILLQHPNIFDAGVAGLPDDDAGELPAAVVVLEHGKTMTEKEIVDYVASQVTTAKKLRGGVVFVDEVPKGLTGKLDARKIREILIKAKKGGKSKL

Sequence of Follistatin (Homo sapiens) (P19883 whole entry, looked up): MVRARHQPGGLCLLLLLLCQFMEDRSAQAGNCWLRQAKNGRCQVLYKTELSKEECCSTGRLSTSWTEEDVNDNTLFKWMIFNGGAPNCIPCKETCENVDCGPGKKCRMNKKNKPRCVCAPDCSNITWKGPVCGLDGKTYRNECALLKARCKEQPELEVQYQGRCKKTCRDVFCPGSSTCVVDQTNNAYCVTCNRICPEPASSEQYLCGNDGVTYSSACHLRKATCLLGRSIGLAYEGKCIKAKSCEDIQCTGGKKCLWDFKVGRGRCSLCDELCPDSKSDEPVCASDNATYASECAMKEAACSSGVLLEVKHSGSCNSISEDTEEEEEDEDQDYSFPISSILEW
Sequence of Albumin (Bos taurus) (P02769 whole entry, looked up): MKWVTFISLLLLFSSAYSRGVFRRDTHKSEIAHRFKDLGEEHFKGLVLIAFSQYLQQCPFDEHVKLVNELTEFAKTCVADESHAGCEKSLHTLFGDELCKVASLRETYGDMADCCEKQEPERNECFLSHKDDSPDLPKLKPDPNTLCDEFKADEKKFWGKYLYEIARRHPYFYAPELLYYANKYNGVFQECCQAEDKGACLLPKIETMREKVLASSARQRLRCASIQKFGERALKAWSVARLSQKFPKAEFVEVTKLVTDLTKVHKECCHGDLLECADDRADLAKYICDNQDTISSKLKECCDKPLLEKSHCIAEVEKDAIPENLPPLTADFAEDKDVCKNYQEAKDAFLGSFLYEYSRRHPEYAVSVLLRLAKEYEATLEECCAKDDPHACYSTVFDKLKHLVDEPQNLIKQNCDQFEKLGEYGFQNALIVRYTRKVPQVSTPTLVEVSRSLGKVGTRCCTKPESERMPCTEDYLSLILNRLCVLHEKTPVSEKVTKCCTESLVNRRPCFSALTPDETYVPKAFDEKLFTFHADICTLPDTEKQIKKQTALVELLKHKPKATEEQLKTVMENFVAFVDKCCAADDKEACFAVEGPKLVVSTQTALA
Sequence of Focal adhesion kinase 1 (Homo sapiens) (Q05397 whole entry, looked up): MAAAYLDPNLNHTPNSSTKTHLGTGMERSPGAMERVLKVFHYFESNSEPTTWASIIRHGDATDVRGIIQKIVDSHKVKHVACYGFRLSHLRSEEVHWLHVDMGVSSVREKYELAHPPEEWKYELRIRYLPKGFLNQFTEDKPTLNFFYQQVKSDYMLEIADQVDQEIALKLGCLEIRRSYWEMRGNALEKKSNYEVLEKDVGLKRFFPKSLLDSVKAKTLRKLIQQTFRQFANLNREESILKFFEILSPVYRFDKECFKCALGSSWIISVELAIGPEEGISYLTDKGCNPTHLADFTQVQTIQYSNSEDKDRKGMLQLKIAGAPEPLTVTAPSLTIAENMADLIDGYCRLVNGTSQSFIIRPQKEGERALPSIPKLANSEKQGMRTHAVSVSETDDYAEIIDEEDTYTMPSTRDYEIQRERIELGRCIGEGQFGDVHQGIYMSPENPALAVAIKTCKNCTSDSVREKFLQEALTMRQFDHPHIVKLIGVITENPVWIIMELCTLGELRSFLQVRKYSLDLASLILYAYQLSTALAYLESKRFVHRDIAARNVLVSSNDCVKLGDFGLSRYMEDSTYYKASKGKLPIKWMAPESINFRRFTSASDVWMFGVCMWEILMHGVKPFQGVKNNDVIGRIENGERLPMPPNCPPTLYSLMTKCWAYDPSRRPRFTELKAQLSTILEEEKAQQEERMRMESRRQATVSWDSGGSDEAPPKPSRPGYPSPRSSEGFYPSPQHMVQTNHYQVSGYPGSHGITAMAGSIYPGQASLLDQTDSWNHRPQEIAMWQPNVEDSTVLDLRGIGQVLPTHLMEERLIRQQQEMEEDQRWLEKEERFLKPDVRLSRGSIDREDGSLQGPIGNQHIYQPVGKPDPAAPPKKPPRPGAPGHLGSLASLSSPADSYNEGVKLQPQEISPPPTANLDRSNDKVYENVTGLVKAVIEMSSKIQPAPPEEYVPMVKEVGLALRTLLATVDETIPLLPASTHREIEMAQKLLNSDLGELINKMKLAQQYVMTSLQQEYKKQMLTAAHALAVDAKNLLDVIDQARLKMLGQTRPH
Sequence of Concanavalin-A (Canavalia ensiformis) (P02866 whole entry, looked up): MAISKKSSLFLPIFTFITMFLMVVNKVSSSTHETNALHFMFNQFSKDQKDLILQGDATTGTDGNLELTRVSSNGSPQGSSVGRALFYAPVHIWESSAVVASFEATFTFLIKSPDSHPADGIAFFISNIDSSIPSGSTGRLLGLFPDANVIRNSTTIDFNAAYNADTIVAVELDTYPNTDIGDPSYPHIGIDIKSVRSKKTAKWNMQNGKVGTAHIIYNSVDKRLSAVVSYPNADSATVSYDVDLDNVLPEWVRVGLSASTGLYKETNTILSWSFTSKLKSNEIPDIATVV
Sequence of Fibroblast growth factor 2 (Homo sapiens) (P09038 whole entry, looked up): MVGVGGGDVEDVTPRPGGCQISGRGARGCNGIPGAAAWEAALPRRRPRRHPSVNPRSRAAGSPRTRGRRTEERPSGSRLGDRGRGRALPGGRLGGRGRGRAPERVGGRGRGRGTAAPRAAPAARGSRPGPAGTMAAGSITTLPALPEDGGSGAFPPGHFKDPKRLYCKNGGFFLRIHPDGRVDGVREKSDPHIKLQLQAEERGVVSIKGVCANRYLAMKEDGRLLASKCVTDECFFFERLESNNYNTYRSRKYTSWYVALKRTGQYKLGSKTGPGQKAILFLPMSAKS

Structure (SMILES) | composite z-score [1] | composite Z-score [2] | composite z-score [3] | composite z-score [4] | composite z-score [5] | composite z-score [6] | composite z-score [7] | composite z-score [8] | composite z-score [9] | composite z-score [10] | composite z-score [11] | composite z-score [12] | composite z-score [13] | composite z-score [14] | composite z-score [15] | composite z-score [16] | z-score [17] | composite z-score [18] | composite z-score [19] | z-score [20]
CC(C)C[C@@H]1NC(=O)[C@@H]2C[C@H](C(=O)NCCCCCCNC(=O)CS)[C@H](c3ccc(O)cc3)N2C1=O | -0.025 | 0.0101 (inactive) | 0.133 | -0.0817 | 0.706 | 1.91 | 0.655 | 1.28 | 1.26 | 0.995 | 2.1 | 1.28 | 0.116 | 0.913 | 1.46 | 1.62 | -1.16 | 1.41 | 0.907 | -0.677 (inactive)
CCOC(=O)C[C@H]1[C@H](OC(=O)c2ccccc2-c2ccccc2)[C@@H](NC(=O)CC(C)C)c2cc(OCCCO)ccc2N1C(=O)c1ccccc1 | 0.079 | 0.305 (inactive) | -0.0406 | -0.0698 | 0.742 | 0.429 | -0.161 | 0.207 | 0.389 | 0.125 | -0.229 | 0.0447 | -0.0647 | 0.24 | 1.01 | 0.583 | -0.154 | 1.01 | -0.0988 | 0.914 (inactive)
COc1ccc([Si](C)(C)[C@H]2[C@H](CC(=O)N(CCO)Cc3ccccc3)O[C@@]3(C(=O)N(Cc4ccc(N5C(=O)c6cccc7cccc5c67)cc4)c4ccccc43)[C@@H]2C)cc1 | 0.0079 | 0.0959 (inactive) | 0.376 | -0.0928 | 0.593 | 1.52 | 0.801 | 0.747 | 0.71 | 1.16 | 0.53 | 0.714 | 0.0253 | 0.624 | 1.17 | 1.06 | -0.701 | 1.2 | 0.59 | -0.354 (inactive)
O=C1C2C=CC(C(O)C3CC=CCC3)N(Nc3ccc([N+](=O)[O-])cc3)C2C(=O)N1c1ccccc1 (stereo not given) | 0.82 | 0.626 (inactive) | 0.749 | 0.326 | 0.693 | 2.5 | 1.21 | 1.33 | 0.729 | 1.07 | 2.2 | 1.2 | 0.876 | 0.994 | 1.36 | 0.0341 | -0.861 | 0.307 | 0.862 | 0.83 (inactive)
CCOC(=O)C1=C[C@@H](C(C)(C)C)N(S(=O)(=O)c2ccc(C)cc2)[C@H]1c1ccc(OC)cc1 | 0.847 | -0.244 (inactive) | 0.116 | -0.0956 | 0.392 | 1.8 | 0.315 | 1.3 | 0.209 | 1.14 | 0.772 | 1.22 | 1.62 | 1.02 | 0.688 | 0.387 | 2.61 | 0.554 | 0.782 | 1.95 (inactive)
O=C1N(Cc2ccccc2)c2ccccc2C[C@@]12N=C(c1ccc(OCCCO)cc1)O[C@H]2c1ccccc1 | 0.542 | -0.329 (inactive) | -0.0328 | -0.0664 | 0.183 | 2.47 | -0.0401 | 1.29 | 0.0949 | 1.06 | 1.81 | 1.13 | 0.791 | 0.209 | 1.33 | 1.39 | -0.518 | 0.309 | 0.294 | -2 (inactive)
